Source: PubChem BioAssay AID485313 (National Center for Advancing Translational Sciences (NCATS), 2010)
Hit rate of the full screen: of about 320,000 compounds, about 7,600 (2.4%) were called active. Another 3% or so got no clear call; they are omitted. Calls come from the whole dose curve; as a rule, active = well fitted activation curve with a large enough effect; inconclusive = small, poorly fitted or top-dose-only effect; inactive = no such curve, though single readings can be large or run the other way. The list comes from a sample in which actives are over-represented; it also holds similar structures and randomly drawn compounds. Entries that show only a call come without a potency.

test: qHTS Assay for NPC1 Promoter Activators; settings: Huh7 NPC1 promoter luciferase reporter, 24 h; series mostly up to 9.22 µM; note: nearly all actives have a fitted effect of over 60% in size;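 for activation: reporter is driven by a mutant NPC1 promoter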
Method in brief: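 Compounds in DMSO were transferred onto Huh7 NPC1-luciferase reporter cells pre-incubated 2 h; after 24 h at 37 °C, Amplite reagent was dispensed and luminescence recorded 10 min later.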
Potency is the fitted concentration of half-maximal effect.

SMILES | Potency
Cc1nonc1C1CCCN1C(=O)c1cc(COc2cccc(C(F)(F)F)c2)on1 (centres undefined) | inactive
O=C(Nc1ncc([N+](=O)[O-])s1)C1COc2ccccc2O1 (centres undefined) | 3.55 µM (active)
COc1cc2c(cc1OC)CN(C(C)C(=O)Nc1cccc(S(=O)(=O)N3CCOCC3)c1)CC2 (centres undefined) | inactive
Cc1ccnc(NC(=O)CCCOc2ccccc2)c1 | inactive
Cc1cnc(NC(=O)c2ccccn2)s1 | 0.447 µM (active)
CCCCCOC(=O)NCCOC(=O)Nc1ccc(C(=O)OCC)cc1 | inactive
CCN(CC)c1ccc(/C=N/NC(=O)CNC(=O)c2cccs2)cc1 | inactive
O=C(NC(=S)NC1CCCCC1)c1ccc(Cl)cc1 | inactive
Cc1ccc(N/C=C/C(=O)c2ccccc2)cc1C | 2 µM (active)
COc1ccc2c(C)cc(SCC(=O)NCC3CCCO3)nc2c1 (centres undefined) | inactive
c1ccc(CSc2nnc(-c3ccco3)n2Cc2ccccc2)cc1 | 2.82 µM (active)
CC1(C)Cc2ccccc2/C(=C/C(=O)c2ccccc2)N1 | inactive
Cc1cccc(NC(=O)c2cccc(C(=O)Nc3cccc(C)c3C)n2)c1C | inactive
Cc1c(NC(=O)c2cc(-c3ccc(Br)cc3)on2)c(=O)n(-c2ccccc2)n1C | inactive
CCOC(=O)CSc1nnc(NC(=O)c2cccc(S(=O)(=O)N3CCCC3)c2)s1 | inactive
O=C(CSc1nc2ncccc2[nH]1)Nc1ccc2c(c1)OCCO2 | inactive
CCc1cc(C(N)=O)c(NC(=O)c2ccc(OC)cc2)s1 | inactive
O=C(Nc1nnc(C2CC2)s1)c1ccccn1 | 1.12 µM (active)
CC(=O)c1ccc(OC(=O)N2CCOCC2)cc1 | inactive
CCN(C(=O)COC(=O)c1c(C)nn(-c2ccccc2)c1Cl)c1c(N)n(Cc2ccccc2)c(=O)[nH]c1=O | inactive
COc1ccc(NC(=S)N2CCCC(CO)C2)c(OC)c1 (centres undefined) | inactive
O=C(OCC(=O)N1CCN(C(=O)c2ccco2)CC1)c1ccc(Cl)c(Cl)c1 | inactive
O=C(Nc1ccccc1Cl)c1ccc2nsnc2c1 | 2.24 µM (active)

SMILES | Potency
CN(C)c1ccnc2sc(C(=O)c3ccccc3)c(N)c12 | 2.51 µM (active)
C=CCNc1cnn(-c2ccc(C)cc2)c(=O)c1Cl | 2.82 µM (active)
COc1ccc(/C=C2\CCc3ccccc3C2=O)c(OC)c1OC | inactive
COc1ccccc1OCCNC(=O)CCNC(=O)c1ccccc1Cl | inactive
CC1(C)CC(=O)C=C(c2cccc3c2Oc2ccccc2S3)C1 | inactive
O=C(CCNS(=O)(=O)c1ccccc1)NCCSc1ccc(Br)cc1 | inactive
CCc1ccccc1NC(=O)CSc1nnc(-c2ccncc2)o1 | inactive
O=C(O[C@H]1[C@H](Cc2ccccc2)NS(=O)(=O)[C@H]2C[C@@H]3C=C[C@]12O3)c1ccc([N+](=O)[O-])cc1 | inactive
Nc1ccc(Nc2cc(O)c3ncccc3c2)cc1 | inactive
COc1ccc(S(=O)(=O)Nc2cc(C)on2)cc1NC(C)=O | inactive
Cc1ccc(C(=O)Nc2nnc(-c3cccs3)s2)cc1C | 4.47 µM (active)
COc1ccccc1S(=O)(=O)NCc1ccc(C(=O)N(C)Cc2ccc(F)cc2)cc1 | inactive
CC(=O)Nc1cccc(C(=O)OCC(=O)NCc2cc(C)c(O)c(C)c2)c1 | inactive
Cc1ccc(C(=O)N/C(=C/c2cccs2)C(=O)NCC2CCCO2)cc1 (centres undefined) | inactive
Nn1c(SCC(=O)Nc2nccs2)nnc1-c1ccco1 | inactive
CCC(=O)NC(=S)Nc1ccc(NC(=O)c2ccco2)c(Cl)c1 | inactive
O=C(OCC(=O)N1CCc2ccccc21)C1CCCN1S(=O)(=O)c1ccc(Cl)cc1 (centres undefined) | inactive
O=C(NNC(=S)Nc1ccc(Br)cc1Cl)c1ccco1 | 3.55 µM (active)
COc1ccccc1OCCOc1ccc(/C=N/n2cnnc2)cc1 | inactive
c1cnc(Nc2nc(-c3ccc4ccccc4c3)cs2)nc1 | 0.282 µM (active)
NC(=O)COC(=O)c1sc2cc(F)ccc2c1Cl | inactive
COc1ccc(/C=N/Nc2cc(N3CCOCC3)nc(C)n2)c(OC)c1 | inactive
CC(=O)NS(=O)(=O)c1ccc(NC(=O)C2C3C=CC(C3)C2C(=O)O)cc1 (centres undefined) | inactive

SMILES | Potency
COc1ccc(CNC(=O)c2ccc3oc(C(C)C)nc3c2)cc1 | 3.55 µM (active)
CCOc1ccc(C(C)NC(=O)CN2C(=O)NC3(CCCCC3)C2=O)cc1OCC (centres undefined) | inactive
CC(OC(=O)c1ccccc1NCCO)C(=O)Nc1ccnn1C(C)C (centres undefined) | inactive
O=C(CSc1nc2ccccc2c(=O)n1CCCO)NC1CC1 | inactive
c1csc(-c2nc(-c3ccncc3)no2)c1 | 3.16 µM (active)
N#C/C(=C(/O)COC(=O)COc1ccc(Cl)cc1)c1nc2ccccc2[nH]1 | inactive
CCOC(=O)N1CCN(Cc2nc(N)nc(Nc3ccc(C)cc3)n2)CC1 | inactive
OC(c1nc2ccccc2[nH]1)C(O)C(O)C(O)c1nc2ccccc2[nH]1 (centres undefined) | inactive
O=C(Nc1cccc2cccnc12)c1cccc(Cl)c1 | inactive
Cc1ccc(Nc2nc(-c3ccc(O)cc3O)cs2)nc1 | 2 µM (active)
Cc1cccnc1CC(C)NC(=O)c1cc(COc2cncc(Cl)c2)on1 (centres undefined) | inactive
CN(CCC1CCOCC1)Cc1cn[nH]c1-c1ccc(-c2ccccc2)cc1 | inactive
N#Cc1c(NC(=O)C2CC(Cl)=CCC2C(=O)O)sc2c1CCCCC2 (centres undefined) | inactive
Cc1ccc(NC(=O)O/N=C/c2cccc([N+](=O)[O-])c2)cc1 | inactive
O=C(c1cc(-c2ccc(O)cc2)on1)N1CCOCC1 | 0.891 µM (active)
COc1cc([N+](=O)[O-])ccc1NC(=O)COC(=O)CCOc1ccc(C)cc1 | inactive
CCCN(C(=O)c1nc2nccc(C)n2n1)c1c(N)n(Cc2ccccc2)c(=O)[nH]c1=O | inactive
COc1ccccc1CNC(=O)CCCN1C(=O)NC2(CCCC2)C1=O | inactive
CCCc1cc(C(=O)Nc2ccc(C(=O)OC)cc2)cs1 | inactive
O=C1c2ccccc2C(=O)N1Cc1cc(-c2ccccc2Cl)no1 | inactive
C=CCN1C(=O)c2ccc(C(=O)N3CCC(C(=O)OCC)CC3)cc2C1=O | inactive
CS(=O)(=O)c1ccc2nc(NC(=O)c3ccc(Cl)nc3)sc2c1 | inactive
O=C(CN1CCN(c2ccccn2)CC1)N1CCc2ccccc21 | inactive
